PubChem BioAssay (NCI)
Several values for one entry are separate records, joined by “and”; a condition that tells them apart may be missing. Equal entries are not always repeated. This is part of a sample that, as a whole, favours compounds with a hit. Of some 83,000 tested, about 20% had one in any assay.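 For each line, cells grew in 96-well plates with the test compound present at a single concentration for 48 hours.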 Activity calls are given as the source filed them.

System: RPMI-8226 leukemia
Assay: NCI-60 one-dose screen, 48 h (100 = growth as untreated, 0 = no growth, -100 = all killed)
Settings: 10 µM
Protocol: Growth inhibition of the RPMI-8226 human tumor cell line is measured as a screen for anti-cancer activity. Cells are grown in 96 well plates and exposed to the test compound for 48 hours. Compounds are tested at a single concentration, which is 10^-5 M for most compounds. The reported endpoint is percent growth (GI% or GIPRCNT), where numbers from 0 - 100% represent growth inhibition, and numbers from -100% - 0 represent cell death. For example, a value of 40 represents 60% growth inhibition. A value of 0 means no net growth occurred over the course of the experiment. A value of -40 indicates 40% of cells at the beginning of the experiment died by the end of the experiment. A value of -100 means all cells are dead at the end of the experiment.
NCI-60 Human Tumor Cell Lines Screen was performed using the standard one-dose NCI protocol, which is described in more detail at https://dtp.cancer.gov/discovery_development/nci-60/default.htm.
Compounds with GIPRCNT values below 10 were considered active. Activity score was based on GIPRCNT using the following formula: […]
Score is 0 for GIPRCNT values of 100 or above, 50 for GIPRCNT values of 0, and 100 for GIPRCNT values of -100.

Row | SMILES | growth
1 | Oc1c(I)cc(I)cc1I | 94% (inactive)
2 | O=[N+]([O-])/C=C/c1ccc(Cl)cc1[N+](=O)[O-] | -11.3% (active)
3 | COc1cc(/C=C/[N+](=O)[O-])cc(Br)c1OC | -15.7% (active)
4 | Cc1cc([N+](=O)[O-])c2ccccc2[n+]1[O-] | -23.6% (active) and -42.3% (active)
5 | Cc1ccc(NC(=O)CBr)cc1 | 102% (inactive)
6 | COc1ccc(/C=C\[N+](=O)[O-])cc1OC | 20.7% (inactive) and -31.7% (active)
7 | COC1CC2C=C(C)/C=C/C=C/C(=O)NC(c3ccccc3)C/C=C/CCC(O)CC(=O)C2=C1O (stereo not given) | -40.8% (active)
8 | Cn1c(O)c(N=O)c(=O)n(C)c1=O | 110% (inactive) and 92% (inactive)
9 | N#CCc1ccccc1 | 101% (inactive)
10 | CN(CCCl)c1ccc(/C=C/C2=[N+](C)c3ccccc3C2(C)C)cc1 | 10.6% (inactive)
11 | CC[C@@H](C)[C@@H]1NC(=O)C(NC(=O)C(CC(C)C)N(C)C(=O)C2CCCN2C(=O)C(C)O)C(C)OC(=O)C(Cc2ccc(OC)cc2)N(C)C(=O)C2CCCN2C(=O)C(CC(C)C)NC(=O)C(C)C(=O)C(C(C)C)OC(=O)C[C@H]1O (stereo not given in full) | -27.5% (active)
12 | CCOP(=O)(OCC)/C(C#N)=C/c1ccc(Br)cc1 | 54.9% (inactive)
13 | CC(C)c1cc([N+](=O)[O-])cc([N+](=O)[O-])c1O | 116% (inactive)
14 | O=C(CBr)Nc1ccccc1 | 100% (inactive)
15 | O=c1[nH]c2ccccc2n1C1CCN(CCCC(c2ccc(F)cc2)c2ccc(F)cc2)CC1 | 11.2% (inactive) and 0.602% (active)
16 | CC/C(=C/c1ccc(OC)cc1)[N+](=O)[O-] | -8.7% (active)
17 | C/C1=C\[C@H](C)C[C@H](C)OC(=O)C[C@H](c2ccc(O)cc2)NC(=O)[C@@H](Cc2c(Br)[nH]c3ccccc23)N(C)C(=O)[C@H](C)NC(=O)[C@@H](C)C1 | -56.9% (active)
18 | Cc1cc(C(C)(C)c2ccc(O)c(C)c2)ccc1O | 93.6% (inactive)
19 | COc1cc([N+](=O)[O-])c2ncccc2c1[N+](=O)[O-] | 45.8% (inactive)
20 | C/C(=C\c1ccc(Cl)c(Cl)c1)[N+](=O)[O-] | -10.7% (active) and 91.3% (inactive)

Row | SMILES | growth
21 | CC[C@@]1(O)C[C@H](OC2CC(N(C)C)C(O)C(C)O2)c2c(cc3c(c2O)C(=O)c2c(O)ccc(O)c2C3=O)[C@H]1C(=O)OC (stereo not given in full) | -32.6% (active)
22 | NC(Cc1ccccc1)c1ccccc1 (stereo not given) | 111% (inactive) and 100% (inactive)
23 | Cc1ccc(C(=O)C2C(c3ccccc3)N2C2CCCCC2)cc1 (stereo not given) | 78.5% (inactive) and 94.1% (inactive)
24 | C=C1C(=O)O[C@@H]2C[C@@H](C)[C@@H]3C=CC(=O)[C@@]3(C)[C@@H](O)[C@H]12 | -52.3% (active)
25 | O=[P+](O)c1ccccc1 | 98.6% (inactive)
26 | COc1cc(/C=C\[N+](=O)[O-])ccc1O | -14.8% (active) and 27.5% (inactive)
27 | CC(C)(C)OOC(=O)/C=C\C(=O)OOC(C)(C)C | 112% (inactive)
28 | [O-][n+]1ccccc1S | 5.89% (active)
29 | CN(C)CC1(N)C(=O)NC(=O)NC1=O | 100% (inactive)
30 | COC(=O)C1C(O)C(C)C(O)C(C)/C=C\C=C(C)C(=O)Nc2c(C)c(OC(C)=O)c3c(c2O)C(=O)C(C)=C2OCOC(=C23)C(C)=CC(C)(O)C(O)C(C)C1O (stereo not given) | 95.3% (inactive)
31 | S=C=NCCc1ccccc1 | -18.9% (active)
32 | O=S(=O)(F)c1ccc(Cl)cc1 | 97.9% (inactive)
33 | COc1cc(/C=C(/C)[N+](=O)[O-])ccc1O | -21.5% (active)
34 | O=C1CCC(=O)N1SC(Cl)(Cl)Cl | 108% (inactive)
35 | CC(=O)Nc1c2sscc-2n(C)c1=O | -51.8% (active)
36 | O=[N+]([O-])/C=C/c1ccc([N+](=O)[O-])cc1 | -51.5% (active) and 17.3% (inactive)
37 | COC(C(=O)C(O)C(C)O)C1Cc2cc3cc(OC4CC(OC(C)=O)C(OC5CC(O)C(OC)C(C)O5)C(C)O4)cc(O)c3c(O)c2C(=O)C1OC1CC(OC2CC(OC3CC(C)(O)C(OC(=O)C(C)C)C(C)O3)C(O)C(C)O2)C(O)C(C)O1 (stereo not given) | -32.4% (active)
38 | O=C1C=Cc2ccccc2C1=O | 93.6% (inactive)
39 | COC12c3c(C)cc(O)c4c(=O)occ(c34)C(=O)C1C13COC(=O)c4c(O)cc(C)c(c41)C(=O)C2C3OC(C)=O (stereo not given) | 90.6% (inactive)
40 | CC(Cc1ccc2c(c1)OCO2)NN (stereo not given) | 91.8% (inactive)
